# Compounds without any hit were thinned out: in the full panel of roughly 83,000, 20% have a hit.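 Negative percent growth values reflect cell death: -40 means 40% of the cells present at the start died, and -100 means all died.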 A number with no mark means an inactive call. Active and inactive are the calls of the source. The calls were made as follows: active = growth percent below 10; inactive = the rest.
# Tests used:
# Assay in all cases: NCI-60 one-dose screen, 48 h (100 = growth as untreated, 0 = no growth, -100 = all killed)
# Conditions in all cases: 10 µM
# HCT-15 colon = tested on: HCT-15 colon
# HT29 colon = tested on: HT29 colon
# SNB-75 CNS = tested on: SNB-75 CNS
# SNB-19 CNS = tested on: SNB-19 CNS
# U251 CNS = tested on: U251 CNS
# PC-3 prostate = tested on: PC-3 prostate
# SK-MEL-5 melanoma = tested on: SK-MEL-5 melanoma
# UACC-62 melanoma = tested on: UACC-62 melanoma
# LOX IMVI melanoma = tested on: LOX IMVI melanoma
# SK-MEL-28 melanoma = tested on: SK-MEL-28 melanoma
Compound,growth (HCT-15 colon),growth (HT29 colon),growth (SNB-75 CNS),growth (SNB-19 CNS),growth (U251 CNS),growth (PC-3 prostate),growth (SK-MEL-5 melanoma),growth (UACC-62 melanoma),growth (LOX IMVI melanoma),growth (SK-MEL-28 melanoma) [%]
C[C@H](NC(=O)[C@@H]1CSSC[C@@H](NC(=O)Cc2nc3ccccc3cc2O)C(=O)NCC(=O)N1C)c1ccccc1,102%,100%,150%,95.2%,95.7%,81.2%,82.5%,77.9%,31.3%,
CCOC(=O)/C(C#N)=C(/C)C1CC1,98.6%,112%,87.7%,110%,100%,97.3%,99.6%,107%,106%,
CCN(CC)CC(O)CNc1ccnc2cc(Cl)c(Cl)cc12 (configuration not stated),69.5%,77.6%,92.9%,110%,75.4%,80%,84.7%,92.8%,73.9%,
CCOC(=S)Sc1ccc([N+](=O)[O-])cc1[N+](=O)[O-],82.8%,0.214% (active),99.5%,111%,90.4%,83.7%,88.4%,99%,14.3%,
O=C(O)CCCN1C(=O)NC2(C1=O)c1ccccc1-c1ccccc12,102%,93.3%,88.9%,104%,94.7%,94.4%,96%,99.3%,94.8%,
COCCNCC(O)Cn1c2ccc(Cl)cc2c2cc(Cl)ccc21 (configuration not stated),-54.1% (active),-15.5% (active),40.7%,24%,-5.49% (active),8.25% (active),-96.1% (active),-73.3% (active),-31.4% (active),
O=C(OCC1OC(n2cc(C(F)(F)F)c(=O)[nH]c2=O)CC1OC(=O)c1ccc([N+](=O)[O-])cc1)c1ccc([N+](=O)[O-])cc1 (configuration not stated),87%,75.3%,90.8%,94.5%,76.1%,71.7%,43.2%,30.7%,64.2%,
Cc1cc(C)c(/C=C2\C(=O)Nc3ccc(NC(=O)CCCCCCC(=O)NO)cc32)[nH]1,86%,11.4%,-1.02% (active),31.2%,4% (active),5.9% (active),6.38% (active),-12.3% (active),7.92% (active),
Cc1ccc(-c2cc(C(=O)Nc3ccc(S(=O)(=O)N4CCCCC4)cc3)[nH]n2)c(O)c1,23.5%,2.87% (active),81.6%,69%,39.3%,51.8%,24.8%,36.2%,54.3%,
CCOC(=O)c1c(C)n(-c2ccc(Cl)cc2)c2ccc(OC(=O)/C=C/c3ccccc3)cc12,60.8%,66.1%,66.6%,89.7%,83.2%,67.7%,79.1%,68.1%,91.4%,
Cc1ccc2oc(=O)cc(/C(=C3/C=CC=N3)c3ccc[nH]3)c2c1,5.43% (active),-36.6% (active),8.89% (active),16.2%,-17.2% (active),8.12% (active),-59.2% (active),11.8%,0.877% (active),27.7
N#C/C(=C/c1cc([N+](=O)[O-])ccc1Cl)C(N)=O,83.4%,80.3%,88.9%,99.7%,93.6%,88.7%,98.8%,104%,68.8%,
C[N+]1(CC2CO2)CCCCCC1 (configuration not stated),94.9%,112%,92.9%,104%,107%,102%,98.1%,102%,105%,
O=C(O)c1ccc(CNc2ccc(C(=O)CCl)cc2)cc1,94.9%,96.4%,93.1%,103%,93.8%,91.9%,97.9%,95.3%,77.9%,
O=C(c1ccccc1)C(Nc1ccccc1)c1ccccc1 (configuration not stated),97.8%,86.4%,79.6%,101%,89.6%,75.5%,85.6%,74.9%,86%,
O=C(O)c1ccccc1C(=O)c1cccc2c(F)cccc12,104%,115%,86.2%,98.3%,98.7%,92.5%,108%,97.7%,92.8%,
O=C1/C(=C/c2ccc(O)cc2)CSc2ccc(Cl)cc21,53.9%,69.3%,93.8%,88.4%,74.8%,58.9%,80.9%,71.8%,49.3%,
CC(C)OCc1cc(CN2CCN(c3cccc(Cl)c3)CC2)c(O)c2ncccc12,4.08% (active),-17.1% (active),-25.3% (active),19.6%,-37.8% (active),-0.0543% (active),-85.2% (active),-61.2% (active),-73.3% (active),
CC1(C)CNC(=O)N1,98.8%,94.6%,94.4%,103%,97.4%,93.3%,82.6%,95.9%,107%,
COc1ccc(-c2cc(/C=C3\C(=O)Nc4cc(Cl)ccc43)[nH]n2)cc1OC,51.2%,32.2%,47.1%,87%,75.7%,58.5%,64.8%,56.9%,52.9%,
COc1cc(C2=Nc3c/c(=C\c4c(O)[nH]c5ccc(Cl)cc45)ccc3=N2)cc(OC)c1OC,24.8%,-73.3% (active),50.1%,-30.9% (active),-90.6% (active),21.7%,-92.2% (active),31.8%,2.31% (active),
Oc1cc(O)c(Br)cc1Br,101%,98.1%,95.7%,102%,99.7%,87.9%,97.7%,101%,94%,
Cc1ccc(NC(=O)/C=N/O)cc1C,98.1%,102%,84.4%,102%,89.8%,86.5%,97.6%,95.4%,101%,
COc1ccc2oc(=O)cc(C3c4ccc([nH]4)C(c4cc(=O)oc5ccc(OC)cc45)c4ccc([nH]4)C(c4cc(=O)oc5ccc(OC)cc45)c4ccc([nH]4)C(c4cc(=O)oc5ccc(OC)cc45)c4ccc3[nH]4)c2c1 (configuration not stated),-62.4% (active),-41.5% (active),19.3%,26%,1.28% (active),30.4%,-4.6% (active),-8.02% (active),-60.4% (active),
Nc1c(CNCc2nnn(Cc3ccccc3)c2N)nnn1Cc1ccccc1,93.9%,105%,99%,103%,97.6%,98.9%,104%,102%,95.3%,
Cc1ccc(-n2c(-c3cc4c([nH]c5ccccc54)c(-c4cccc(O)c4)n3)n[nH]c2=S)cc1,2.88% (active),-44% (active),5.15% (active),4.47% (active),-3.05% (active),19.4%,-17.5% (active),-40.3% (active),-77% (active),
C/C(=N\NC(=S)N1CCCC1)c1ccccn1,31%,26.3%,39.2%,20.3%,4.05% (active),24.7%,4.15% (active),-35.9% (active),1.56% (active),
O=C(c1ccc(Cl)cc1)c1no[n+]([O-])c1C(=O)c1ccc(Cl)cc1,95.7%,67.3%,97.9%,115%,104%,92.9%,98.3%,118%,-74.2% (active),
O=C(/C=C/c1nnc2n(Cc3ccccc3)c(=O)c3c4c(sc3n12)CCCC4)c1ccccc1,88%,106%,116%,99.4%,40.6%,105%,111%,99.6%,84.7%,119
NC(=O)c1ccc(Br)o1,94.1%,95.7%,95.3%,109%,105%,102%,102%,101%,98.1%,

# Source: PubChem BioAssay (NCI)
